IL-1B inflam inh – inflammasome signaling inhibition, IL-1 beta readout | THP-1 LPS/ATP IL-1B secretion, AlphaLISA, 16 h; active compounds read low | activity change, % at 57.5 µM | actives 4.7% (n = 360,000); in the data active = activity change below about -50%; inconclusive = mostly about -30% to -49%
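Secreted IL-1B measured by AlphaLISA bead assay after 16 h compound exposure of THP-1 cells; compounds (final up to 57.5 uM) added 1 h before LPS (250 ng/mL) and ATP (1.25 mM) stimulation; lower signal means less secretion.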
RORgamma inh – inhibitors of mouse ROR gamma transcriptional activity; AID 2551; actives 5.4% (n = 310,000); Drosophila S2 Gal4-RORgamma UAS-luciferase reporter, 20 h; Potency, µM (doses to about 53.6 µM), for inactives: at the top dose activity change, negative = inhibition, usual class: inhibitors; also: potency is read from the fitted curve at half-maximal effect; nearly all actives have a fitted effect of over 60% in size
Target sequence (P51450 whole entry, looked up, the tested form may be a part): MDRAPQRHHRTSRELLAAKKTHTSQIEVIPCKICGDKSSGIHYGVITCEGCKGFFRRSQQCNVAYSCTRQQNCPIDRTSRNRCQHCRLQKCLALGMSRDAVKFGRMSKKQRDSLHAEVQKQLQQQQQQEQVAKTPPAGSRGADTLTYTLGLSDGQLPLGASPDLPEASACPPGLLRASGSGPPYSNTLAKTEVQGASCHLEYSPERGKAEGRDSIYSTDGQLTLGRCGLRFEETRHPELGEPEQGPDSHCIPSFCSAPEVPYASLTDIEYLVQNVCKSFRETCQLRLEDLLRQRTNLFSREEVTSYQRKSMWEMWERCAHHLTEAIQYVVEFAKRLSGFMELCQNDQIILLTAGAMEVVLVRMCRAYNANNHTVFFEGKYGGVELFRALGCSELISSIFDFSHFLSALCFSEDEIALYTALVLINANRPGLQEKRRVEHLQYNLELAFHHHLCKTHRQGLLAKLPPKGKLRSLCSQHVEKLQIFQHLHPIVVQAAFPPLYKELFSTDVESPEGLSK
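ROR gamma transcriptional activity was tracked as Gal4-UAS luciferase output in stably transfected Drosophila Schneider cells, with compound added 1 hr before 700 uM copper sulfate induction and a 20 hr ambient-temperature incubation.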
DT40 TDP1 CPT – DT40-hTDP1 cell growth loss with CPT | chicken DT40 Tdp1-/-;hTDP1 cells + 20 nM CPT, ATP luminescence, 48 h | Potency, µM (doses to about 46.2 µM), without a hit: top-dose activity change, negative = growth inhibition, actives largely listed as inhibitors | actives 12% (n = 420,000); also: potency is read from the fitted curve at half-maximal effect; nearly all actives have a fitted effect of over 55% in size
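Chicken DT40 Tdp1-/- cells complemented with human TDP1, 400 cells/well, exposed to compounds plus 20 nM camptothecin for at least 48 h at 37 C; viability read as ATP content by CellTiter-Glo luminescence.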
DT40 TDP1 no CPT – qHTS for Inhibitors of human tyrosyl-DNA phosphodiesterase 1 (TDP1): qHTS in cells in absence of CPT | Potency, µM (series often up to 46.2 µM), for inactives: at the highest dose activity change, negative = growth inhibition, hits mostly inhibitors | AID 686978, 2013 | actives 15% (n = 420,000) | DT40 Tdp1-/- hTDP1 cells, no CPT, ATP luminescence, 48 h; also: potency is read from the fitted curve at half-maximal effect; nearly all actives have a fitted effect of over 55% in size
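A cellular qHTS used chicken DT40 cells lacking endogenous Tdp1 but carrying stably transfected human TDP1. Compounds were applied without camptothecin, and cell growth kinetics were judged by ATP-dependent luminescence after ≥48 hr.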
LDHA block – blocks human lactate dehydrogenase A; P00338; purified LDHA, NADH/diaphorase-resazurin fluorescence; active compounds read low; activity change, % (values are at about 110 or 230 µM); actives 0.15% (n = 480,000); in the data active = activity change below about -30%; inconclusive = mostly about -25% to -30%;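 also: plate controls were DMSO wells for no effect and wells without enzyme for full effect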
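Resorufin fluorescence (ex540/em590), read at 0 and 20 min after diaphorase/resazurin addition, reports the NADH left after a 5 min room-temperature reaction of 2 nM human LDH5 with 0.06 mM NADH and 0.2 mM pyruvate.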
Gal4-VP16 FLuc – inhibits Gal4-VP16 luciferase reporter, ROR gamma counter-screen | actives 3.5% (n = 310,000) | Drosophila S2 Gal4-VP16 UAS-luciferase, luminescence, 20 h | Potency, µM (titrated, usually from 53.6 µM), without a hit: at the highest dose activity, negative = inhibition, most hits filed as inhibitors;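 also: Gal4-VP16 expression switched on by copper sulfate through the metallothionein promoter; potency is read from the fitted curve at half-maximal effect; nearly all actives have a fitted effect of over 50% in size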
Numbers without * were called inactive; ? = inconclusive; nt = no result shown; [ ] = another dose, or the depositor's remark. Compounds with a hit are over-represented: about 18% of the library has one in this group of screens. Unless noted, calls follow the shape of the dose curve; as a rule, active = well fitted curve in the direction sought with a large enough effect; inconclusive = small, poorly fitted or top-dose-only effect, or another doubt; inactive = no such curve, though single readings can be large; an effect the other way counts as inactive or inconclusive. Unless noted, % is scaled to controls: 0 for no effect and ±100 for the full control effect.

SMILES	IL-1B inflam inh	RORgamma inh	DT40 TDP1 CPT	DT40 TDP1 no CPT	LDHA block	Gal4-VP16 FLuc
Cc1ccc(C(=O)c2cc([N+](=O)[O-])ccc2N2CCOCC2)c(C)c1	20.8	-20.2%	0.82µM*	0.92µM*	-4.4	-2.3%
CCOc1ccccc1/C=N/n1c(C2CCCCC2)n[nH]c1=S	10.0	4.47µM*	-20.9%	-1.0%	-4.1	?
COc1ccc(C)cc1S(=O)(=O)N1CCCC(N2CCN(c3ccccc3)CC2)C1 (stereo unspecified)	39.6	nt	?	20.6µM*	-3.6	nt
COc1ccccc1NC(=O)c1ccc(NC(=O)C2COc3ccccc3O2)cc1 (stereo unspecified)	-55.2*	12.9%	?	?	-10.9	13.5%
CCN(CC)CCn1c2ccccc2c2nc3ccccc3nc21	-97.1*	-9.2%	?	23.1µM*	2.7	-2.3%
CCCCOc1ccc(OCCNC(=O)c2ccco2)cc1	8.2	20.2%	?	16.4µM*	-4.3	12.1%
CC(=O)Nc1ccc(NC(=O)CCc2c(C)nc3c(c(C)nn3-c3ccc(C)cc3)c2C)cc1	nt	nt	14.6µM*	?	2.6	nt
CCCCCCC1CCC(C(=O)Nn2c(C)nc3ccccc3c2=O)CC1 (stereo unspecified)	24.2	?	?	18.4µM*	-2.8	-1.1%
CCCCCCCCCCC(=O)N/N=C(/C)c1cccc(NC(=O)c2ccc(Cl)cc2Cl)c1	nt	nt	nt	nt	-0.5	nt
CN(C)CCN(C(=O)c1cccs1)c1nc2cc3c(cc2s1)OCCO3	-10.9	-27.7%	?	23.1µM*	0.2	1.7%
CC(Cl)C(=O)Nc1cc(C(C)(C)C)nn1-c1ccccc1 (stereo unspecified)	-9.3	-3.3%	1.6%	-12.7%	1.6	3.2%
O=C(CC1SC(=O)N(c2ccccc2)C1=O)Nc1cccc2ccccc12 (stereo unspecified)	-0.4	-28.2%	3.26µM*	5.17µM*	0.7	3.8%
O=C(CSc1nnc(Nc2ccccc2)s1)c1ccc(Cl)s1	nt	nt	nt	nt	-0.7	nt
CC(=O)c1ccc(S(=O)(=O)N(C)C(C)c2cc3ccccc3o2)cc1 (stereo unspecified)	nt	nt	nt	nt	-16.4	nt
Cc1cc(/C=C(\C#N)C(=O)N2CCCCC2)cc(C)c1O	-4.9	-27.9%	18.4µM*	25.9µM*	2.7	?
COC(=O)c1ccc(NC(=O)COc2coc(CN3CCc4ccccc43)cc2=O)cc1	4.2	nt	-12.4%	-16.8%	0.5	nt
C=CCNC(=S)Nc1ccc(Cl)cc1F	-13.2	14.1µM*	-23.9%	2.6%	-0.9	-10.2%
COc1cccc2cc(-c3nn4c(C(C)C)nnc4s3)oc12	nt	nt	nt	nt	6.3	nt
CCC(C)C(=O)NCc1cccc(COC)c1 (stereo unspecified)	nt	nt	nt	nt	7.1	nt
CCOc1ccccc1NC(=O)CSc1nc2c(oc3ccccc32)c(=O)n1Cc1ccco1	nt	nt	16.4µM*	20.6µM*	-8.4	nt
NC(=O)CCS(=O)(=O)CCN1CCN(S(=O)(=O)c2ccccc2)CC1	nt	nt	nt	nt	-10.0	nt
Cc1ccc(NC(=O)c2cnccn2)cc1	-4.4	0.3%	0.2%	-15.5%	-8.9	2.2%[10 µM]
COc1ccccc1-n1c(SCC(=O)NCc2ccc3c(c2)OCO3)nc2cc([N+](=O)[O-])ccc21	?	?	4.11µM*	20.6µM*	15.1	?
COc1ccccc1CN(C)C(=O)CSc1nnc(C2CC2)n1C1CC1	16.2	nt	?	16.4µM*	-2.7	nt
CCC(=O)Nc1ccc(C(=O)CSc2nnc(-c3ccccc3F)n2C2CC2)cc1	-25.9	?	?	?	-0.4	18.9%
SMILES	IL-1B inflam inh	RORgamma inh	DT40 TDP1 CPT	DT40 TDP1 no CPT	LDHA block	Gal4-VP16 FLuc
Cc1ccc(S(=O)(=O)N2CCN(C(=O)c3cccc(-n4cccc4)c3)CC2)cc1	-7.7	nt	16.4µM*	?	2.0	nt
O=C(OCc1c(Cl)cccc1Cl)c1ccc(CN2CCCC2=O)cc1	nt	nt	nt	nt	0.3	nt
CC(=O)Nc1ccc(NC(=O)C2CCN(C(=O)c3cccs3)CC2)cc1	?	7.6%	23.1µM*	-11.3%	-1.9	-6.2%
COc1ccc(-c2c3c(=O)n(C)c(=O)n(C)c3c3n2-c2ccccc2NC3c2ccc(C#N)cc2)cc1 (stereo unspecified)	nt	nt	nt	nt	10.7	nt
O=C(OCC(=O)N1CCN(C(=O)c2ccco2)CC1)c1ccccc1OCc1ccc(Cl)cc1	0.0	?	16.4µM*	23.1µM*	-7.5	-11.2%
CC(C)CC(NC(=O)C1CCC(C(C)C)CC1)C(=O)O (stereo unspecified)	nt	nt	nt	nt	9.3	nt
CC(NC(=O)C12CC3CC(CC(C3)C1)C2)c1cc2ccccc2o1 (stereo unspecified)	nt	nt	nt	nt	4.5	nt
CC1(C)CCC2=C(C1=O)C(c1ccc(O)cc1)C1=C(CCC(C)(C)C1=O)O2	nt	nt	nt	nt	1.1	nt
CCCc1cc(=O)oc2c3c(cc(OCC(=O)NCc4ccccn4)c12)OC(C)(C)CC3	?	43.2%	23.1µM*	?	3.3	-2.3%
Cc1ccc(C)c(NC(=O)c2cnn(-c3ccc(F)cc3F)c2C2CCNCC2)c1	nt	nt	20.6µM*	9.2µM*	7.7	nt
COC(=O)CSc1cc(SCC(=O)OC)c(C#N)c(SCC(=O)OC)c1	-112.7*	-9.5%	-13.4%	-13.8%	-1.4	-0.3%
Cc1cc(C)n(-c2nc3c(c(=O)n(CC(N)=O)c(=O)n3C)n2CCc2ccccc2)n1	nt	nt	nt	nt	3.5	nt
Cc1cccc(N2CCN(C(=O)c3ccc4c(c3)c(C)c(C)n4C)CC2C)c1 (stereo unspecified)	-22.5	1.6%	16.4µM*	20.6µM*	2.5	-5.8%
Cc1ccc(CN(C(=O)CC23CC4CC(CC(O)(C4)C2)C3)C2CC2)o1	nt	nt	nt	nt	-4.1	nt
O=C1COc2cc(S(=O)(=O)CCC(=O)N3CCN(Cc4ccccc4)CC3)c(Cl)cc2N1	nt	nt	nt	nt	-0.2	nt
O=C(Cc1ccc2ccccc2c1)Nc1cccc2cccnc12	nt	nt	nt	nt	-20.9	nt
CN(C)S(=O)(=O)N1CCN(c2ccnc3cc(Cl)ccc23)CC1	?	14.1%	23.1µM*	13µM*	-4.9	-4.1%
O=S(=O)(c1ccc2[nH]c3c(c2c1)CCCC3)N1CCCCC1	-0.2	29.9%	?	23.1µM*	4.0	-0.9%
Cc1cccc(C)c1OCC(=O)Nc1ccc2c(c1)OCCO2	-4.0	-36.6%	18.4µM*	?	1.1	2.24µM*
COc1ccc(C(=O)O)cc1S(=O)(=O)N1CCCc2ccccc21	35.5	-14.8%	8.1%	-2.7%	1.9	4.9%
CCN(C)c1cc2c(c3c1ccn3C)C1CCC2C1 (stereo unspecified)	-13.7	nt	?	?	12.3	nt

Compound activity: PubChem BioAssay, National Center for Advancing Translational Sciences (NCATS)
